Rows were chosen to be rich in hits. Some 11% of all compounds tested hit in one or more screens of this group.
L3MBTL1 block = L3MBTL1 (human) inhibition. Potency, µM (top dose mostly 57.1 µM), for inactives: at the highest dose activity, negative = inhibition, actives largely listed as inhibitors. 230,000 compounds, 0.66% hits. AlphaScreen L3MBTL1–H3K9me1 peptide binding. Q9Y468. AID 485360; note: % is set by controls: 0 for no effect and ±100 for the full control effect; nearly all actives have a fitted effect of over 60% in size
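Read-out is AlphaScreen signal from streptavidin donor and nickel chelate acceptor beads (10 ug/mL final each) bridging L3MBTL1 (50 nM) and biotinylated K9-monomethylated H3(1-15) peptide (75 nM), after 30 min compound exposure at room temperature.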
HP1b binding inh = inhibitors of HP1-beta chromodomain binding to methylated histone tails. 390,000 compounds, 0.56% hits. Potency, µM (doses to about 114 µM), for the others: at the highest dose activity change, negative = inhibition, actives largely listed as inhibitors. AlphaScreen HP1-beta / biotin-H3K9me3 peptide binding; note: nearly all actives have a fitted effect of over 70% in size
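AlphaScreen: HP1-beta (50 nM) preformed 30 min with biotin-H3(1-18)K9me3 peptide (50 nM) in PBS pH 7.4, 0.01% Tween-20. Compound added for 30 min at RT, then streptavidin donor/nickel chelate acceptor beads (10 ug/mL) for 30 min.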
JMJD2A Tudor = JMJD2A Tudor domain (human) inhibition. 390,000 compounds, 4.4% hits. AID 504339. O75164. Potency, µM (series often up to 114 µM), inactives show top-dose activity change, negative = inhibition, usual class: inhibitors. AlphaScreen JMJD2A-Tudor / H3K4me3 peptide binding; note: % is set by controls: 0 for no effect and ±100 for the full control effect; nearly all actives have a fitted effect of over 50% in size
G9a inh = G9a (human) methyltransferase inhibition. Q96KQ7. G9a H3K9 monomethylation, AlphaScreen, 2 h. Potency, µM (doses to about 102 µM), for the others: at the top dose activity, negative = inhibition, actives largely listed as inhibitors. 350,000 compounds, 8.8% hits; note: % is set by controls: 0 for no effect and ±100 for the full control effect; nearly all actives have a fitted effect of over 75% in size
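Methyltransferase reactions run at room temperature for 2 h (20 nM enzyme, 500 nM biotin-H3K9 peptide, 20 uM SAM) after a 15 min compound preincubation; product detected by AlphaScreen beads and anti-H3K9me1 antibody.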
BAZ2B block = blocks human BAZ2B; Q9UIF8; AlphaScreen BAZ2B-H3K14Ac peptide displacement; Potency, µM (highest dose often 114 µM), for the others: at the highest dose activity change, negative = inhibition, hits mostly inhibitors; 360,000 compounds, 4.4% hits; note: % is set by controls: 0 for no effect and ±100 for the full control effect; nearly all actives have a fitted effect of over 60% in size
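AlphaScreen displacement: compounds (up to 110uM) incubated 30 min at room temperature with a preformed 50 nM BAZ2B/50 nM biotinylated H3K14Ac peptide complex in PBS pH 7.4 with Tween-20. Donor and acceptor beads at 10 ug/mL final added, 20 min light-protected before reading.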
Numbers without * were called inactive; u = inconclusive; x = not tested or not shown; [ ] = dose if it differs, or a comment. Calls come from the whole dose curve; as a rule, active = well fitted inhibition curve with a large enough effect; inconclusive = small, poorly fitted or top-dose-only effect; inactive = no such curve, though single readings can be large or run the other way. Potency is the fitted concentration of half-maximal effect.

SMILES	L3MBTL1 block	HP1b binding inh	JMJD2A Tudor	G9a inh	BAZ2B block
Cc1ccc(/C=N/n2cnnc2)s1	7%	17%	17%	22%	3%
O=C(NCCc1ccc(O)c(O)c1)C1COc2ccccc2O1 (stereo unspecified)	x	35µM*	18µM*	2.2µM*	-13%
COc1ccc(C(=O)O)nc1C	52%	0%	5.6µM*	-11%	15%
O=C(Nc1cc(Cl)ccc1-n1cncn1)c1cncc(Br)c1	1%	38%	-22%	9%[12.7 µM]	4%
CN(C)CCOC(=O)C1(c2ccccc2)CCCC1	x	15%	-18%	-15%	0%
COC(=O)C1=C(C)N(CC(C)C)C(=O)C1	x	28%	-6%	40µM*	7%
Cc1cccc(C(=O)Nc2nnc(-c3cccnc3)o2)c1	x	17%	u	36%	50µM*
CCn1c(SCC#N)nc2c(c1=O)C1(CCCC1)Cc1ccccc1-2	-1%	43%	1%	27%[59 µM]	6%
O=C(Nc1cccc(OCc2cc(=O)n3ccccc3n2)c1)Nc1cccc(C(F)(F)F)c1	x	18%[57 µM]	-8%	2%[59 µM]	2%
CC1(C)Nc2ccc(O)cc2-c2c1ssc2=S	u	50µM*	40µM*	8.9µM*	45µM*
C=CCNc1nc(-c2ccc(OC)cc2OC)cs1	-10%	-15%	u	u	56µM*
O=c1/c(=C/c2ccccn2)sc2n1CN(c1ccccc1)CN=2	-3%	-37%	4%[11.4 µM]	50µM*	7%
C#CCOCCOCCOCCNc1nc(N2CCN(C(=O)[C@H](CCCCN)n3cc(CN)nn3)CC2)nc(N2CCN(C(=O)[C@H](CCC(=O)O)n3cc([C@@H](N)CCSC)nn3)CC2)n1	0%	6%	89µM*	x	x
Cc1cccc(CNC(=O)CSCc2cnn(-c3ccccc3)c2-n2cccc2)c1	x	9%	-5%	7%[59 µM]	1%
CC(C)c1cc(CNC(=O)CC2C(=O)NCCN2CC2CCCCC2)on1 (stereo unspecified)	-5%	40%	-15%	50µM*	-2%
Cc1c(CCOC(=O)c2ccc(Cl)cc2Cl)sc[n+]1CC(=O)c1ccccc1	-5%	17%	-25%	x	x
O=[N+]([O-])c1cc([N+](=O)[O-])c(Oc2cc(Cl)ccc2Cl)cc1NC1CCCCCCC1	0%	2%	u	40µM*	u
CCOc1ccc(C(=O)NCC(c2ccc3c(c2)OCO3)N2CCN(C)CC2)cc1 (stereo unspecified)	x	12%[57 µM]	-13%	7%[59 µM]	3%
OCCNc1nc(N2CCN(c3ccccc3)CC2)nc2ccccc12	x	20%	-25%	79µM*	-33%
COc1cccc(-n2nc(C(=O)O)c3ccccc3c2=O)c1	2%	27%	-22%	u	-12%
CC(=O)n1nc(-c2ccccc2)nc1NCc1ccc(N(C)C)cc1	-19%	u	35µM*	-128%[59 µM]	25µM*
O=C(Nc1ccc2nc(SCC(=O)N3CCCc4ccccc43)sc2c1)c1ccccc1	x	7%	-19%	-34%[59 µM]	-6%
CCOc1cc(N2CCOCC2)c(OCC)cc1NC(=O)Cc1cccc2ccccc12	x	-17%	u	3.5µM*	22µM*
Clc1ccc(OCc2nc3ccccc3n2Cc2ccccc2)c(Cl)c1	x	18%	-3%	1%[59 µM]	7%
COc1cccc(Nc2nc(N)c([N+](=O)[O-])c(NCc3ccccc3)n2)c1	u	u	u	45µM*	u
CCn1cc(C(=O)O)c(=O)c2cc(F)c(N3CCN(C(=S)NC(=O)c4ccccc4Br)CC3)cc21	x	-7%	-25%	4%	71µM*

Bioassay records from PubChem BioAssay.
